Out of some 5,500 compounds screened, about 2,000 (36%) were called active. Another 18% or so got no clear call; they are omitted. Cut-off read from the data, not from the text of the source: active = normalized growth mostly below about 0.91 (no sharp cut-off); inconclusive = no clear call, values can overlap the other calls; inactive = mostly above about 0.92. The list shows a part of the results.
Experiment: chemical genetic growth profiling, strain panel (AID 1159580);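 note: tested at 20 µM; growth read once vehicle control cultures reached saturation at 30 °C; 1 = growth at the plate median or of vehicle wells; lower values mean less growth of the strain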
Conditions: growth OD

Measured: normalized growth

Cc1cc2cc3c(C)cc(=O)oc3c(C)c2o1
inactive: S. cerevisiae deletion strains, locus YKL009W, strain mrt4, stronger effect = lower value 0.894 | S. cerevisiae deletion strains, locus YKL068W, stronger effect = lower value 1.01 | S. cerevisiae deletion strains, locus YKL085W, strain MDH1 (second series), stronger effect = lower value 0.992 | S. cerevisiae deletion strains, locus YKL085W, strain MDH1, stronger effect = lower value 0.992 | S. cerevisiae deletion strains, locus YKL160W, strain elf1, stronger effect = lower value 0.951 | S. cerevisiae deletion strains, locus YKL190W, strain CNB1, stronger effect = lower value 0.981 | S. cerevisiae deletion strains, locus YKR001C, strain vps1, stronger effect = lower value 0.916 | S. cerevisiae deletion strains, locus YKR026C, strain gcn3, stronger effect = lower value 0.987 | S. cerevisiae deletion strains, locus YKR091W, strain srl3, stronger effect = lower value 1.01 | S. cerevisiae deletion strains, locus YLL001W, strain dnm1, stronger effect = lower value 0.993 | S. cerevisiae deletion strains, locus YLL026W, stronger effect = lower value 0.981 | S. cerevisiae deletion strains, locus YLL041C, strain sdh2, stronger effect = lower value 1.01 | S. cerevisiae deletion strains, locus YLR027C, strain aat2, stronger effect = lower value 1 | S. cerevisiae deletion strains, locus YLR039C, strain RIC1, stronger effect = lower value 0.927 | S. cerevisiae deletion strains, locus YLR058C, strain SHM2, stronger effect = lower value 0.971 | S. cerevisiae deletion strains, locus YLR102C, strain apc9, stronger effect = lower value 0.994 | S. cerevisiae deletion strains, locus YLR113W, strain HOG1, stronger effect = lower value 1.02 | S. cerevisiae deletion strains, locus YLR221C, strain rsa3, stronger effect = lower value 0.947 | S. cerevisiae deletion strains, locus YLR258W, strain gsy2, stronger effect = lower value 0.956 | S. cerevisiae deletion strains, locus YLR262C, strain YPT6 (second series), stronger effect = lower value 0.994 | S. cerevisiae deletion strains, locus YLR262C, strain YPT6, stronger effect = lower value 0.912 | S. cerevisiae deletion strains, locus YLR268W, strain sec22, stronger effect = lower value 0.898 | S. cerevisiae deletion strains, locus YLR320W, strain mms22, stronger effect = lower value 0.909 | S. cerevisiae deletion strains, locus YLR330W, strain CHS5, stronger effect = lower value 0.984 | S. cerevisiae deletion strains, locus YLR342W, strain FKS1 (second series), stronger effect = lower value 0.915 | S. cerevisiae deletion strains, locus YLR342W, strain FKS1, stronger effect = lower value 0.994 | S. cerevisiae deletion strains, locus YLR357W, strain rsc2, stronger effect = lower value 1.1 | S. cerevisiae deletion strains, locus YLR370C, strain arc18, stronger effect = lower value 0.986 | S. cerevisiae deletion strains, locus YLR371W, strain rom2, stronger effect = lower value 0.99 | S. cerevisiae deletion strains, locus YLR384C, strain iki3, stronger effect = lower value 1 | S. cerevisiae deletion strains, locus YML016C, strain PPZ1, stronger effect = lower value 0.951 | S. cerevisiae deletion strains, locus YML120C, strain ndi1, stronger effect = lower value 0.996 | S. cerevisiae deletion strains, locus YML124C, strain tub3, stronger effect = lower value 0.986 | S. cerevisiae deletion strains, locus YMR058W, strain fet3, stronger effect = lower value 0.945 | S. cerevisiae deletion strains, locus YMR078C, strain ctf18, stronger effect = lower value 0.974 | S. cerevisiae deletion strains, locus YMR129W, stronger effect = lower value 1.02 | S. cerevisiae deletion strains, locus YMR205C, strain PFK2, stronger effect = lower value 1.03 | S. cerevisiae deletion strains, locus YMR223W, strain ubp8, stronger effect = lower value 0.936 | S. cerevisiae deletion strains, locus YMR231W, strain pep5, stronger effect = lower value 1 | S. cerevisiae deletion strains, locus YMR263W, strain SAP30, stronger effect = lower value 0.908 | S. cerevisiae deletion strains, locus YMR307W, strain GAS1, stronger effect = lower value 0.887 | S. cerevisiae deletion strains, locus YNL067W, strain RPL9B, stronger effect = lower value 0.897 | S. cerevisiae deletion strains, locus YNL071W, strain lat1, stronger effect = lower value 0.931 | S. cerevisiae deletion strains, locus YNL128W, strain TEP1, stronger effect = lower value 0.975 | S. cerevisiae deletion strains, locus YNL153C, strain GIM3, stronger effect = lower value 0.918 | S. cerevisiae deletion strains, locus YNL183C, strain NPR1, stronger effect = lower value 0.924 | S. cerevisiae deletion strains, locus YNL209W, strain ssb2, stronger effect = lower value 0.981 | S. cerevisiae deletion strains, locus YNL233W, strain BNI4, stronger effect = lower value 0.885 | S. cerevisiae deletion strains, locus YNL250W, strain rad50, stronger effect = lower value 0.963 | S. cerevisiae deletion strains, locus YNL271C, strain bni1, stronger effect = lower value 0.964 | S. cerevisiae deletion strains, locus YNL298W, strain CLA4, stronger effect = lower value 0.941 | S. cerevisiae deletion strains, locus YNL322C, strain KRE1 (second series), stronger effect = lower value 1 | S. cerevisiae deletion strains, locus YNL322C, strain KRE1, stronger effect = lower value 0.993 | S. cerevisiae deletion strains, locus YNR049C, strain mso1, stronger effect = lower value 1.01 | S. cerevisiae deletion strains, locus YNR052C, strain pop2, stronger effect = lower value 0.98 | S. cerevisiae deletion strains, locus YOL006C, strain TOP1, stronger effect = lower value 0.585 | S. cerevisiae deletion strains, locus YOL012C, strain htz1 0.819 | S. cerevisiae deletion strains, locus YOL147C, strain pex11, stronger effect = lower value 0.986 | S. cerevisiae deletion strains, locus YOR001W, strain rrp6, stronger effect = lower value 0.972 | S. cerevisiae deletion strains, locus YOR061W, strain CKA2, stronger effect = lower value 0.97 | S. cerevisiae deletion strains, locus YOR069W, strain VPS5, stronger effect = lower value 0.974 | S. cerevisiae deletion strains, locus YOR070C, strain gyp1, stronger effect = lower value 0.979 | S. cerevisiae deletion strains, locus YOR080W, strain dia2, stronger effect = lower value 1 | S. cerevisiae deletion strains, locus YOR083W, strain WHI5, stronger effect = lower value 0.941 | S. cerevisiae deletion strains, locus YOR106W, strain vam3, stronger effect = lower value 0.98 | S. cerevisiae deletion strains, locus YOR136W, strain idh2, stronger effect = lower value 0.969 | S. cerevisiae deletion strains, locus YOR144C, strain elg1, stronger effect = lower value 0.979 | S. cerevisiae deletion strains, locus YOR184W, strain ser1, stronger effect = lower value 0.875 | S. cerevisiae deletion strains, locus YOR231W, strain MKK1, stronger effect = lower value 0.926 | S. cerevisiae deletion strains, locus YOR265W, strain rbl2, stronger effect = lower value 0.995 | S. cerevisiae deletion strains, locus YOR270C, strain vph1, stronger effect = lower value 0.872 | S. cerevisiae deletion strains, locus YOR290C, strain snf2, stronger effect = lower value 0.949 | S. cerevisiae deletion strains, locus YOR316C, strain cot1, stronger effect = lower value 0.989 | S. cerevisiae deletion strains, locus YPL051W, strain arl3, stronger effect = lower value 0.982 | S. cerevisiae deletion strains, locus YPL055C, strain LGE1, stronger effect = lower value 0.88 | S. cerevisiae deletion strains, locus YPL078C, strain atp4, stronger effect = lower value 0.976 | S. cerevisiae deletion strains, locus YPL106C, strain sse1, stronger effect = lower value 0.92 | S. cerevisiae deletion strains, locus YPL240C, strain hsp82, stronger effect = lower value 0.994 | S. cerevisiae deletion strains, locus YPL241C, strain CIN2, stronger effect = lower value 0.985 | S. cerevisiae deletion strains, locus YPL256C, strain CLN2, stronger effect = lower value 0.993 | S. cerevisiae deletion strains, locus YPR119W, strain clb2, stronger effect = lower value 0.987 | S. cerevisiae deletion strains, locus YPR141C, strain kar3, stronger effect = lower value 0.996 | S. cerevisiae deletion strains, locus YPR163C, strain tif3, stronger effect = lower value 0.969 | S. cerevisiae deletion strains, locus YPR167C, strain met16, stronger effect = lower value 0.983 | S. cerevisiae deletion strains, strain wtn01, stronger effect = lower value 0.931 | S. cerevisiae strains, strain wild type, stronger effect = lower value 0.964
active: S. cerevisiae deletion strains, locus YLR418C, strain cdc73, stronger effect = lower value 0.83 | S. cerevisiae deletion strains, locus YML032C, strain rad52, stronger effect = lower value 0.8 | S. cerevisiae deletion strains, locus YMR125W, strain sto1, stronger effect = lower value 1.11 [resistant] | S. cerevisiae deletion strains, locus YNL248C, strain rpa49, stronger effect = lower value 0.861 | S. cerevisiae deletion strains, locus YNL307C, strain MCK1, stronger effect = lower value 0.905
